Values joined by “and” are separate entries in the source; they are usually repeats but may differ in a detail not shown here. Equal entries are not always repeated. More than one record can exist for a structure, and the calls need not agree. Active and inactive are the calls of the source. The calls were made as follows: active = hit-call score of the fitted dose curve at least 0.9, where 1 is the maximum; inactive = score below 0.9.
The compounds below were run against Cellular tumor antigen p53 (Homo sapiens) (UniProt P04637) (assay: ATG_p53_CIS: Attagene CIS-FACTORIAL HepG2 Assay for human p53 Transcription Factor (AID 2282994)). Settings: HepG2 p53 cis-element reporter, Attagene mRNA; actives raise or lower the signal.
Sequence of Cellular tumor antigen p53 (Homo sapiens) (P04637 whole entry, looked up): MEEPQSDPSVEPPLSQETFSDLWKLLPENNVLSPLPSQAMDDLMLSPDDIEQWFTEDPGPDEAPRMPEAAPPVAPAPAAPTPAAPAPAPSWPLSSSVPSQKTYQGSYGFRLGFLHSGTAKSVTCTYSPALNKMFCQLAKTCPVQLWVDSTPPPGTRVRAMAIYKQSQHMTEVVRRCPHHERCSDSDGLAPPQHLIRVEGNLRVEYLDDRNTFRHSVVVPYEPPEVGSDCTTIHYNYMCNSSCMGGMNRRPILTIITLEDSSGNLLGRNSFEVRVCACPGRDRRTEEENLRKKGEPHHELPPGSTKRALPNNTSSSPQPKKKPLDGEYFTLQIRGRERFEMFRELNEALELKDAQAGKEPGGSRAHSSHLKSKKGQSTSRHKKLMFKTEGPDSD
Procedure: ATG_CIS is a cell-based, multiplexed-readout assay that uses HepG2, a human liver cell line, with measurements taken at 24 hours after chemical dosing in a 24-well plate.ATG_p53_CIS is one of 52 assay component(s) measured or calculated from the ATG_CIS assay. It is designed to make measurements of mRNA induction, a form of inducible reporter, as detected with fluorescence intensity signals by Reverse transcription polymerase chain reaction (RT-PCR) and Capillary electrophoresis technology.Data from the assay component ATG_p53_CIS was analyzed into 1 assay endpoint. This assay endpoint, ATG_p53_CIS, was analyzed with bidirectional fitting relative to DMSO as the negative control and baseline of activity. Using a type of inducible reporter, measures of mRNA for gain or loss-of-signal activity can be used to understand the reporter gene at the transcription factor-level as they relate to the gene TP53. Furthermore, this assay endpoint can be referred to as a primary readout, because this assay has produced multiple assay endpoints where this one serves a reporter gene function. To generalize the intended target to other relatable targets, this assay endpoint is annotated to the dna binding intended target family, where the subfamily is tumor suppressor.
Human liver HepG2 cells are transiently transfected with multiple reporter transcription units (MRTUs) in 6-well plates using FuGene 6 reagent (Roche; 3 ml FuGene/1 mg DNA). The MRTU constructs are regulated by a cis-regulating element (promoter). […] A major difference between the CIS and TRANS system is that in CIS activities of endogenous TFs are measured, whereas the TRANS assay evaluates changes in activities of exogenous, chimeric NR-Gal4 proteins. […] At the end of 24 hour incubation, total RNA was isolated using TriZol reagent (Invitrogen). The isolated RNA is then reverse-transcribed using oligo(dT) primer and Mo-MLV reverse transcriptase (Invitrogen) with DNAse I (Ambion) treatment for 30 min. The one-tenth of the produced cDNA was amplified by PCR using Taq DNA polymerase (Invitrogen) and two reporter sequence-specific primers. The PCR products were fluorescently labeled by primer extension with 6-arboxyfluorescein (6-FAM) 5'-labeled reporter sequence-specific primer (2 min at 95 C, 20 s at 68 C and 10 min at 72 C) and these products were digested with 5U of HpaI (New England Biolabs) for 2h at 37 C. The fragments were purified using Qiaquick PCR columns (Qiagen), analyzed on an ABI 3130xL genetic analyzer (Applied Biosystems) with peak positions identified by using a set of X-rhodamine (ROX)-labeled MapMarker1000 molecular weight standards (BioVentures). The raw capillary electrophoresis data was processed using Attagraph software (Attagene).
`Cc1cc(=O)[nH]o1` was tested, and the outcome was “inactive”. `CCOP(=O)(CN(CCO)CCO)OCC` was tested, and the outcome was “inactive”. In the case of `ClCC(Cl)CCl`, the outcome is reported as “inactive”. `COP(=S)(OC)Oc1cc(Cl)c(Cl)cc1Cl` was tested, and the outcome was “inactive”. With `CC(C#N)CCC#N` (stereo not given) the outcome was “inactive”. `Nc1ncc([N+](=O)[O-])s1` was tested, and the outcome was “inactive”. For `Oc1cccc2cccnc12`, the outcome was “inactive”. With `Nc1ccc(Cl)cc1C(=O)c1ccccc1` the outcome was “inactive”. For `COc1cc(-c2ccc(N)c(OC)c2)ccc1N`, the outcome was “inactive”. With `CCCCP(CCCC)CCCC` the outcome was “inactive”. `BrCCBr` was tested, and the outcome was “inactive”. For `CC(=O)[O][Hg][c]1ccccc1`, the outcome was “inactive”. With `COP(=S)(OC)Oc1c(Cl)cc(C)cc1Cl` the outcome was “inactive”. With `CCCCOCCOC(C)=O` the outcome was “inactive”. In the case of `Cc1ccccc1C(=O)Nc1cccc(OC(C)C)c1`, the outcome is reported as “inactive”. With `CC(C)(OO)c1ccccc1` the outcome was “inactive”. With `CC(=[OH+])/C=C(/C)[O-].CC(=[OH+])/C=C(/C)[O-].CC(=[OH+])/C=C(/C)[O-].[Al]` the outcome was “inactive”. For `C[C@@H](Oc1ccc(Cl)cc1Cl)C(=O)O`, the outcome was “inactive”. With `Nc1cccc(Cl)c1` the outcome was “inactive”. With `C=C(C)C#N` the outcome was “inactive”. `CNC` was tested, and the outcome was “inactive”. In the case of `CCC(C)(C)c1ccc(O)c(C(C)(C)CC)c1`, the outcome is reported as “inactive”. With `Clc1ccc(C2(Cn3cncn3)CC(Br)CO2)c(Cl)c1` (stereo not given) the outcome was “inactive”. In the case of `CC(=O)OC(c1ccccc1)C(Cl)(Cl)Cl` (stereo not given), the outcome is reported as “inactive”. For `CCN1CCC2(CC1)COc1cc3c(cc12)N(C(=O)c1ccc(-c2ccc(-c4nnc(C)o4)cc2C)cc1)CC3`, the outcome was “inactive”. `C[C@]12CCC(=O)C[C@@H]1CC[C@@H]1[C@@H]2CC[C@]2(C)[C@@H](O)CC[C@@H]12` was tested, and the AC50 was 51.4 µM (active) and the outcome was “inactive”. With `COc1cc2c(cc1OC)[C@@]13CCN4CC5=CCO[C@H]6CC(=O)N2[C@H]1[C@H]6[C@H]5C[C@H]43` the outcome was “inactive”. With `COc1cc(OC)nc(NC(=O)NS(=O)(=O)c2ncccc2C(=O)N(C)C)n1` the outcome was “inactive”. `C[C@@H]1C[C@@H]([C@H](O)CC2CC(=O)NC(=O)C2)C(=O)[C@@H](C)C1` was tested, and the AC50 was 1.24 µM (active) and 2.34 µM (active) and 1.67 µM (active) and the outcome was “inactive”. `Cc1cc(Cl)ccc1O[C@H](C)C(=O)O` was tested, and the outcome was “inactive”. In the case of `NC(=O)O`, the outcome is reported as “inactive”. For `C1CCC(NC2CCCCC2)CC1`, the outcome was “inactive”. In the case of `Clc1ccc(COC(Cn2ccnc2)c2ccc(Cl)cc2Cl)cc1` (stereo not given), the outcome is reported as “inactive”. In the case of `CN(C)P(=O)(N(C)C)N(C)C`, the outcome is reported as “inactive”. `COC(=O)Cc1ccccc1` was tested, and the outcome was “inactive”. In the case of `OCc1ccco1`, the outcome is reported as “inactive”. In the case of `N#CCc1ccc(Cl)cc1`, the outcome is reported as “inactive”. With `ClCCBr` the outcome was “inactive”.

— PubChem BioAssay (EPA / NIEHS)
